Experimental findings from the supplement of paper PMC10849652 are described below.

What all share (assay): log2 fold change, soluble protein after heating vs DMSO (PISA); higher = thermal stabilisation; K562 cells, 10 uM, 30 min; active = over 0.2 and 3.5 SD of the protein, either way, in both replicates (recomputed)
Compound in assay [1]: CC1=C(C=C(C=C1)NC(=O)C2=CC(=CC=C2)C(C)(C)C#N)NC3=CC4=C(C=C3)N=CN(C4=O)C
The essentials:
(§1)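 K562 cells at 2×10^6 cells/mL were treated for 30 min with 10 μM compound, and aliquots were heated for 3 min over 48°C-58°C before pooling. Extraction used PBS with 0.5% NP-40 at 4°C, and soluble protein was the supernatant after 21,000xg for 90 min, measured by TMTpro 16plex LC-MS/MS with channel sums equalised. Thermal stability values, relative to control samples and from duplicates, are log2 fold changes.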

Compound in assay [2]: CC1=C(C=C(C=C1)NC(=O)C2=CC(=CC=C2)N(C)C)NC(=O)C3=CC=C(C=C3)O
A digest of the protocol:
as §1

Compound in assay [3]: CC1=CC=C(C=C1)SC2=C3C=C(SC3=CN=C2)C(=O)N
The essentials:
as §1

Compound in assay [4]: CCCS(=O)(=O)Nc1ccc(F)c(C(=O)c2c[nH]c3ncc(Cl)cc23)c1F
The essentials:
as §1

Compound in assay [5]: CCCc1cc(C)[nH]c(=O)c1CNC(=O)c1cc(-c2ccnc(N3CCN(C)CC3)c2)cc2c1cnn2C(C)C
The essentials:
as §1

Compound in assay [6]: CCN(CC)Cc1ccc2cc(COC(=O)Nc3ccc(C(=O)NO)cc3)ccc2c1 [givinostat]
A digest of the protocol: as §1

Compound in assay [7]: CC1=NC(=CC=C1)C2=C(N=C(N2)C(C)(C)C)C3=CC4=NC=CN=C4C=C3
The essentials: as §1

Compound in assay [8]: CCCCN(Cc1ccc(C(=O)NO)cc1)C(=O)Nc1ccccc1 [Nexturastat A]
A digest of the protocol:
as §1

Compound in assay [9]: CCCS(=O)(=O)Nc1ccc(F)c(C(=O)c2c[nH]c3ncc(-c4ccc(Cl)cc4)cc23)c1F [vemurafenib]
A digest of the protocol: as §1

Compound in assay [10]: CCN(CCCOc1ccc2c(Nc3cc(CC(=O)Nc4cccc(F)c4)[nH]n3)ncnc2c1)CCOP(=O)(O)O [barasertib]
A digest of the protocol:
as §1

About 7,900 targets were measured; listed, in parts, are those with a hit and a random draw of the rest. About 0.6% of all pairs of compound and target were hits. Values without a mark were called inactive.

UniProt Q9H4I9, sequence (Q9H4I9 whole entry, looked up): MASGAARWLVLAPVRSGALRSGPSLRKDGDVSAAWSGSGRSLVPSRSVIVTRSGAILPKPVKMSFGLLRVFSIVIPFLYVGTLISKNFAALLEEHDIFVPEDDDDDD
UniProt Q969S0, sequence (Q969S0 whole entry, looked up): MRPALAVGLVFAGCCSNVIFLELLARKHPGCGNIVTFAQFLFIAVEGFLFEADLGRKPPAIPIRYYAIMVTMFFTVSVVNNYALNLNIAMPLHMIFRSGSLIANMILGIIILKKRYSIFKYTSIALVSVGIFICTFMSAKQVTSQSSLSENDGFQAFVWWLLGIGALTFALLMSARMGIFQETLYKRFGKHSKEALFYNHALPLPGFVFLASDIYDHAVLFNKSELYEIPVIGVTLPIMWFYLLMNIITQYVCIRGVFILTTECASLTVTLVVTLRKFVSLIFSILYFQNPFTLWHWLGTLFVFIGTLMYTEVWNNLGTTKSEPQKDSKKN
UniProt Q9Y2H1, sequence (Q9Y2H1 whole entry, looked up): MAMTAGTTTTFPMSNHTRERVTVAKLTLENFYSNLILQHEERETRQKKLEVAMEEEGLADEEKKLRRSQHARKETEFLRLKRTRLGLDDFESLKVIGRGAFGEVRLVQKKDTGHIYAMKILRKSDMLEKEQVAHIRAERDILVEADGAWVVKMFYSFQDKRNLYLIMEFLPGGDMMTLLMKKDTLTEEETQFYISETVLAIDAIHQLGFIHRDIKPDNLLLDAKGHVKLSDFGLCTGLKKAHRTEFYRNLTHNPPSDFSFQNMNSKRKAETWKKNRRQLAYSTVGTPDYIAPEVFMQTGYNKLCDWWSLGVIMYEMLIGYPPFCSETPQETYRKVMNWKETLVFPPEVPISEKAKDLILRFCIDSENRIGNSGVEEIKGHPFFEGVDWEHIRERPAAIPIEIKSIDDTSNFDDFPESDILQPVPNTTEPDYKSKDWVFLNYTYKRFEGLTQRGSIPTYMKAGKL
UniProt Q6J4K2, sequence (Q6J4K2 whole entry, looked up): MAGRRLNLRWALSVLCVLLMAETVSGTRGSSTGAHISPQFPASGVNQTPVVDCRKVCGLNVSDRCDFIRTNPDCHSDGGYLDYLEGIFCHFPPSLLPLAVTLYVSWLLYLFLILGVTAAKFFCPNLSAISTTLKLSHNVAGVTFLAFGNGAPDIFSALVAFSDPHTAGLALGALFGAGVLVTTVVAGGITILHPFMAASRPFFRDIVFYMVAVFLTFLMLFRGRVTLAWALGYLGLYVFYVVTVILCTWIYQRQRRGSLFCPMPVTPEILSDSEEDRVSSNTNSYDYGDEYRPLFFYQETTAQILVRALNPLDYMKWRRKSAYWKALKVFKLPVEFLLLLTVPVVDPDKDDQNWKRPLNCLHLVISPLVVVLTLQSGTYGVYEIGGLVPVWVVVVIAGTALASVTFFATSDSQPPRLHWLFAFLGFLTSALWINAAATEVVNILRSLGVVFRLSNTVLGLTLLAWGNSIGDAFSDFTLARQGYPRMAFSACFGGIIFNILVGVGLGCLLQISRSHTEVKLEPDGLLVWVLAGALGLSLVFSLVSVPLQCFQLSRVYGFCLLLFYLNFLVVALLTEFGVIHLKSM
UniProt Q5JUR7, sequence (Q5JUR7 whole entry, looked up): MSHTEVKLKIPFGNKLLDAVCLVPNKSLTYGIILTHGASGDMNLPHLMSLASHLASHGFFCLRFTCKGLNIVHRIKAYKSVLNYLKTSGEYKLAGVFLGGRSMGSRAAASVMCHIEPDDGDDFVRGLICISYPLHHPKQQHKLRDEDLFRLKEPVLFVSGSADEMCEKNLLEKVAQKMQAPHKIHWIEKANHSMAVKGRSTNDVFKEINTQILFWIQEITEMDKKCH
UniProt Q9UL54, sequence (Q9UL54 whole entry, looked up): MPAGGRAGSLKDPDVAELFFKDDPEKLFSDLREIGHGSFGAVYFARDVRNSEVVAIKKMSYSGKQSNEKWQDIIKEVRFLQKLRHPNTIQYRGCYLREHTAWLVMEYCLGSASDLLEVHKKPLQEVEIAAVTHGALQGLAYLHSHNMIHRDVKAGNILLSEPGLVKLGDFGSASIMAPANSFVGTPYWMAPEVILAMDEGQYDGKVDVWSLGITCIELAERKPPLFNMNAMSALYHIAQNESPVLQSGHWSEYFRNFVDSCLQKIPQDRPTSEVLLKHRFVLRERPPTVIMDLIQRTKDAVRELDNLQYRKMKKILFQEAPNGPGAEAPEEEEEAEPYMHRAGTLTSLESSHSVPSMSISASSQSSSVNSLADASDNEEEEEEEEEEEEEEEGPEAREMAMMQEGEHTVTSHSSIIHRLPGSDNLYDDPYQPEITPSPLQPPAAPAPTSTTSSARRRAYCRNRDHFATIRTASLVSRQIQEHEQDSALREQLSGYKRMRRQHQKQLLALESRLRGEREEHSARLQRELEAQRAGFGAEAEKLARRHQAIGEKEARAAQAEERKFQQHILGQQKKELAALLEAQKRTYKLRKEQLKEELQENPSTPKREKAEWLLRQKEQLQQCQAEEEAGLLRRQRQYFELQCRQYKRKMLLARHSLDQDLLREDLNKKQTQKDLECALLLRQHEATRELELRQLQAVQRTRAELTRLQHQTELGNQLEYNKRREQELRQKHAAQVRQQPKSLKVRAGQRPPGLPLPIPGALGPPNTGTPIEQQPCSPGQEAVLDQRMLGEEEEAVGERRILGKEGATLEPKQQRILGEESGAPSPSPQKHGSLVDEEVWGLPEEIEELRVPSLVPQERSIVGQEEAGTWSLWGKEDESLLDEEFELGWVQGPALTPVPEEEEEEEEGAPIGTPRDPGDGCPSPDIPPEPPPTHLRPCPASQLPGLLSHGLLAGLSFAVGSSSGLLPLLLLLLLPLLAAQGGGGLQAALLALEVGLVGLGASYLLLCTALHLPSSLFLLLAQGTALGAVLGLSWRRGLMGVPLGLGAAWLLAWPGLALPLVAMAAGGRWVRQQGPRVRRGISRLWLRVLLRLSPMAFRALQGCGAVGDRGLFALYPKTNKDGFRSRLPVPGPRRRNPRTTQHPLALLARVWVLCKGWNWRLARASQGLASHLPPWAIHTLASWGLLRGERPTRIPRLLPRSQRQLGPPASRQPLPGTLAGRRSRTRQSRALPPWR
UniProt O60271, sequence (O60271 whole entry, looked up): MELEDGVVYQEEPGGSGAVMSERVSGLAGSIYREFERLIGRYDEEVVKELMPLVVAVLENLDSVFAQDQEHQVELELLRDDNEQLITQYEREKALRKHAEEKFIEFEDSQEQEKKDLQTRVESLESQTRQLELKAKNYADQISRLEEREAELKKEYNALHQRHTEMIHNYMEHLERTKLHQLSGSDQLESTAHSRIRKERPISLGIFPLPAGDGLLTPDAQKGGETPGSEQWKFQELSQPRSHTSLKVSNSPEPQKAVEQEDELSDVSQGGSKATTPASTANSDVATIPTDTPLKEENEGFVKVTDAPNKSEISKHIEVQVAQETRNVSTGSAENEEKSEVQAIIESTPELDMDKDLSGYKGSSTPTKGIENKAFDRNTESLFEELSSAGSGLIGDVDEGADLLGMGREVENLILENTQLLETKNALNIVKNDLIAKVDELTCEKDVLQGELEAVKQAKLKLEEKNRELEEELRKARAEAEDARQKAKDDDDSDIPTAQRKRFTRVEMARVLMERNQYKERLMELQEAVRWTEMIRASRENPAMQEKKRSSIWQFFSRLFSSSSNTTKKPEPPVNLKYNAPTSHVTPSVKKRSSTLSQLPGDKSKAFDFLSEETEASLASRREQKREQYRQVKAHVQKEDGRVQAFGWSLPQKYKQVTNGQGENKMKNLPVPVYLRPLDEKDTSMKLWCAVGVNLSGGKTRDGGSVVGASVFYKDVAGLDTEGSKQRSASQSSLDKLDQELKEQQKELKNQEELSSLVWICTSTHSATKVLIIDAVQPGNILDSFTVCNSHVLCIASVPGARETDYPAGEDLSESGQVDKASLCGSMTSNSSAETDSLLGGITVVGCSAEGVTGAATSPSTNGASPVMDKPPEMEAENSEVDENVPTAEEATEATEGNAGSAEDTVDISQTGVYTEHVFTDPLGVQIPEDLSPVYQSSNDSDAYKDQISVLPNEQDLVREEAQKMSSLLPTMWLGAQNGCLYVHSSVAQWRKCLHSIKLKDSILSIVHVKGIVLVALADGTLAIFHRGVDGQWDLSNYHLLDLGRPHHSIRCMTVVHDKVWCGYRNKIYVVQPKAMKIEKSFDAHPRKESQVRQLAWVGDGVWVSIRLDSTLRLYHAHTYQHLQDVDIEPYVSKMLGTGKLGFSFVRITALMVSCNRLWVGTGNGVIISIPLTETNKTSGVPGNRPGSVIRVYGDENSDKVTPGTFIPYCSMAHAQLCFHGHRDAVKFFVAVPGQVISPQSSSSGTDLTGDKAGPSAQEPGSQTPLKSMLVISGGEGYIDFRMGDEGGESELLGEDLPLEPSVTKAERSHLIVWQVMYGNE
UniProt Q8N9U0, sequence (Q8N9U0 whole entry, looked up): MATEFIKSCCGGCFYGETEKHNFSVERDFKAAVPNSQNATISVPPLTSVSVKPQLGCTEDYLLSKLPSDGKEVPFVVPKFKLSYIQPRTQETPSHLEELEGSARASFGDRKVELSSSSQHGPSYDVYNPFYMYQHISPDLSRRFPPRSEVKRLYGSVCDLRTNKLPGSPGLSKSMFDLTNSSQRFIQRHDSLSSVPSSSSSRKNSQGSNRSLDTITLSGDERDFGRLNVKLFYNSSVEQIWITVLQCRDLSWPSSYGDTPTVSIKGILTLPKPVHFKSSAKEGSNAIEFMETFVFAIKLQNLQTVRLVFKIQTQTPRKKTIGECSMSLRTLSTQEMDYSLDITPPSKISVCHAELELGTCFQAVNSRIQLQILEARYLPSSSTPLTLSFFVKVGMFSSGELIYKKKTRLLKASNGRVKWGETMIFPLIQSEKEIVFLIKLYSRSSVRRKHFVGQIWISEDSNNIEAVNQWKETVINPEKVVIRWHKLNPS
UniProt Q56A73, sequence (Q56A73 whole entry, looked up): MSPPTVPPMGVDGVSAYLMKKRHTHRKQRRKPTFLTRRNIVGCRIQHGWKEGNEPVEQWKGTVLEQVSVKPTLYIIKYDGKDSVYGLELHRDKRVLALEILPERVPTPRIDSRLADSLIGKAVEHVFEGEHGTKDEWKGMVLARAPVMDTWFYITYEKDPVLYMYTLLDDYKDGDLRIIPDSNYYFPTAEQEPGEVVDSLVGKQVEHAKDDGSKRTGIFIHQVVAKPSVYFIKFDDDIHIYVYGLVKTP

With TAF6L (UniProt Q9Y6J9), the log2 fold change in assay [1] was -0.042; in [2] it was 0.114; in [3] it was -0.055; in assay [4], -0.059; in assay [5] it was 0.091; in [6], 0.075.

For SMDT1 (UniProt Q9H4I9), the log2 fold change in [1] was 0.137; in assay [7], 0.033; in [8] it was -0.015; in [9], 0.037; in [5], -0.127; in [10], -0.021.

In the case of TAOK2 (UniProt Q9UL54), the log2 fold change is 0.024 in assay [2]; 0.062 in assay [3]; 0.08 in [7]; 0.487 (active) in assay [8]; 0.051 in assay [4]; 0.007 in assay [5]. In addition, the log2 fold change in assay [6] is -0.363.

As for SLC35B1 isoform 2 (UniProt P78383), the log2 fold change in assay [1] is 0.165; in assay [2], -0.109; in assay [7] it was 0.054; in assay [8], 0.072; in assay [9], 0.267; in [5], -0.221. Further, the values for the log2 fold change in [6] and in [10] were 0.069 and -0.055, respectively.

Turning to SLC46A1 (UniProt Q96NT5), the log2 fold change was 0.056 in assay [9] and 0.011 in [6].

Regarding TM7SF2 (UniProt O76062), the log2 fold change in assay [1] was 0.051; in assay [2] it was 0.015; in [3], -0.045; in [9], 0.252; in assay [4], 0.123; in [6], 0.18.

For the target SUPT5H isoform 2 (UniProt O00267), in assay [9], the log2 fold change was 0.232.

SP2 (UniProt Q02086): the log2 fold change was -0.032 in assay [1] and -0.122 in assay [7].

For TBC1D2 (UniProt Q9BYX2), the log2 fold change was 0.618 (active) in [8] and 0.11 in [5].

As for SSB (UniProt E7ERC4), the log2 fold change in [9] was 0.264; in assay [5], 0.283.

For TEX30 (UniProt Q5JUR7), the log2 fold change in assay [2] was -0.182; in assay [3], 0.047; in [7] it was -0.062; in [8], 0.009; in assay [9] it was 0.138; in assay [4] it was 0.037. In addition, the log2 fold change was -0.119 in assay [5], -0.146 in assay [6] and 0.019 in assay [10].

Turning to SLC39A1 (UniProt Q9NY26), in assay [6], the log2 fold change is -0.157.

STK11IP (UniProt Q8N1F8): the log2 fold change in assay [1] was 0.095; in [3], 0.038; in assay [7], -0.071; in [8], 0.118; in [9], -0.159; in [4], 0.061. The log2 fold change was 0.063 in assay [5], -0.017 in assay [6] and 0.008 in [10].

Consider SRSF6 (UniProt Q13247), for which the log2 fold change in assay [1] was -0.012; in assay [3], -0.16; in [7] it was 0.126; in assay [8] it was 0.248; in assay [9], -0.024; in assay [4], -0.058. Also, the log2 fold change is 0.104 in assay [5], 0.019 in [6] and -0.059 in assay [10].

With SLC8B1 (UniProt Q6J4K2), the log2 fold change in [2] is 0.038; in [3] it was -0.28; in assay [7], -0.022; in assay [9], -0.075; in assay [4], -0.021; in assay [6], 0.069. Moreover, the log2 fold change in [10] was -0.167.

On to SNX2 isoform 2 (UniProt O60749), for which the log2 fold change was 0 in [1]; -0.003 in assay [3]; -0.039 in assay [7]; 0.484 in assay [8]; -0.026 in [9]; -0.144 in assay [4]. Besides, in assay [10], the log2 fold change was -0.054.

For SYK (UniProt P43405), the log2 fold change in assay [2] is 0.015; in [3], -0.025; in [7], -0.386; in [8], 0.901 (active); in assay [9], -0.097; in [4], -0.058. In addition, the values for the log2 fold change in assay [6] and in assay [10] were 0.307 and -0.094, respectively.

Regarding SMARCB1 (UniProt Q12824), the log2 fold change in assay [1] was 0.188; in [7], 0.101; in assay [9], 0.065.

With STK38L (UniProt Q9Y2H1), the log2 fold change in [1] was -0.044; in [2] it was 0.165; in assay [7] it was 0.056; in [8], -0.074; in [9] it was -0.038; in assay [5], 0.079. For the same target, the values for the log2 fold change in [6] and in assay [10] were -0.016 and 0.064, respectively.

On to TCOF1 isoform 6 (UniProt Q13428), for which the log2 fold change in assay [1] was 0.148; in assay [2], -0.078; in assay [7], -0.105; in [9] it was 0.146; in assay [5], 0.545; in [6], -0.024. In assay [10], the log2 fold change was 0.008.

For the target SSBP4 (UniProt U3KPY3), the log2 fold change in [9] was -0.095; in [5], -0.028.

Regarding SLC35B4 (UniProt Q969S0), the log2 fold change was 0.018 in assay [1]; -0.064 in [7]; -0.061 in assay [8]; 0.062 in assay [9]; -0.002 in assay [5]; 0.077 in assay [6]. The log2 fold change in [10] was -0.01.

For the target SPIN4 (UniProt Q56A73), the log2 fold change in [7] is -0.601; in assay [6], -0.245.

With TC2N (UniProt Q8N9U0), the log2 fold change in [2] is 0.077; in assay [9], 0.063; in assay [5], -0.098.

Regarding THAP9 (UniProt Q9H5L6), the log2 fold change was 0.017 in assay [2], -0.065 in [7], -0.463 in assay [5] and 0.121 in assay [10].

Consider STK17B (UniProt O94768), for which the log2 fold change in assay [7] is 0.031; in [6], 0.16; in [10], 0.29.

In the case of SLC9A6 isoform 3 (UniProt Q92581), the log2 fold change was -0.152 in assay [3], -0.152 in [4], -0.021 in assay [6] and 0.109 in [10].

Regarding SPAG9 isoform 4 (UniProt O60271), the log2 fold change in assay [1] is 0.184; in [2] it was -0.025; in assay [7], -0.038; in [9], 0.174; in assay [5], 0.028; in [6], 0.021. Moreover, the log2 fold change in assay [10] was 0.176.
